Assay in all cases: DAPPL (digital affinity profiling via proximity ligation, sequencing); 10 mM Tris-HCl pH 7.5, 50 mM NaCl, 1 mM DTT, 4% glycerol, room temperature, 30 min; GST-TFs on glutathione beads, 16-mer random dsDNA library, 0.1% formaldehyde crosslink after washing; high values mean tight binding
One test has as its target T1, FLI1 (Homo sapiens, UniProt Q01543 1-452).
T1 sequence: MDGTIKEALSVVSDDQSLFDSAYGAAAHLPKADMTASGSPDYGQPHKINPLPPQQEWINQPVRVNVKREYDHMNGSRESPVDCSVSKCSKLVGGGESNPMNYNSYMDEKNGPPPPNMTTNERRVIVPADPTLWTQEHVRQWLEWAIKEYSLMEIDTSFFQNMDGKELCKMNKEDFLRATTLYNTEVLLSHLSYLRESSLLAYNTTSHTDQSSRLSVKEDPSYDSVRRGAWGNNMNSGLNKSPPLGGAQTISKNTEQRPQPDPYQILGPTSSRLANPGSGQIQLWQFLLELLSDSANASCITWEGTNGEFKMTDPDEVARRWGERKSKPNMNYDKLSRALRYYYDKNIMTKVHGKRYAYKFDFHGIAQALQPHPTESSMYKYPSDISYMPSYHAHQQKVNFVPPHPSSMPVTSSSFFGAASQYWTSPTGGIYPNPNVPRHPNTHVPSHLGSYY
As to conditions: protein: recombinant; tags: N-terminal GST; dsDNA, one strand shown. In outline: (§1)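 Pools of DNA-barcoded human transcription factors, expressed in yeast as GST fusions on glutathione beads and combined with a tag-only sample, were incubated with 200 nmole of a 16-mer random double-stranded DNA library. Incubation took 30 min at room temperature in Tris/NaCl/DTT/glycerol buffer and was followed by washing, 0.1% formaldehyde crosslinking, proximity ligation (BsaI/T4 ligase, 1 h, 37 °C), PCR amplification and sequencing on an Illumina NextSeq500. Binding signal is the ratio of a hexamer's read frequency for a factor to its frequency for the tag-only sample.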

A further test has as its target T2, ELK1 (Homo sapiens, UniProt P19419 1-428).
T2 sequence: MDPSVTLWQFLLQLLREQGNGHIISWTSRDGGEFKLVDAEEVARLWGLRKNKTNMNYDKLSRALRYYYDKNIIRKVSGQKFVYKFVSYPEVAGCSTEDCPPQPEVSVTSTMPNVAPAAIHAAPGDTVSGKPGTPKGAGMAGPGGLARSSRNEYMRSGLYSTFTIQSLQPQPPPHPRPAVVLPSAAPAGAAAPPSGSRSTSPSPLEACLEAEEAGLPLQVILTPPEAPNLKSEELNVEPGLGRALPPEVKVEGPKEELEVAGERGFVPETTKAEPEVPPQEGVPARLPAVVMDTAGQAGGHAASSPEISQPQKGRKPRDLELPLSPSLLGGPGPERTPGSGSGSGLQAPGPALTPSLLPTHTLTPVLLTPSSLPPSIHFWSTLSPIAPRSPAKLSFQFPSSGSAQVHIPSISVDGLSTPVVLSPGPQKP
Particulars: protein: recombinant; tags: N-terminal GST; dsDNA, one strand shown. In a few lines: as §1

A further test deals with T3, GABPA (Homo sapiens, UniProt Q06546 1-454).
T3 sequence: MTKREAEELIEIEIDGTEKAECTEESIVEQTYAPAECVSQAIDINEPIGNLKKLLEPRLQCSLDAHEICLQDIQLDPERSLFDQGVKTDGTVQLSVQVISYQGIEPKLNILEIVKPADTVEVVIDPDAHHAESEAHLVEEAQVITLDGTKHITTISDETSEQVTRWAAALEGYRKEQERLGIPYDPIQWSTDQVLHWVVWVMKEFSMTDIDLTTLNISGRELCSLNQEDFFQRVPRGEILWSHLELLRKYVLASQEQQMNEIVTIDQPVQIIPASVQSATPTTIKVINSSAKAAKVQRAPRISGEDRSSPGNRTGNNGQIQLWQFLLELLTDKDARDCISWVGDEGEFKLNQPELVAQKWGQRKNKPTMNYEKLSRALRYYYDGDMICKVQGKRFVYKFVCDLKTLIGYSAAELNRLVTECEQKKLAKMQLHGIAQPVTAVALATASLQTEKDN
As to conditions: protein: recombinant; tags: N-terminal GST; dsDNA, one strand shown. In a few lines:
as §1

The target of another test is T4, ERG (Homo sapiens, UniProt P11308 1-479).
T4 sequence: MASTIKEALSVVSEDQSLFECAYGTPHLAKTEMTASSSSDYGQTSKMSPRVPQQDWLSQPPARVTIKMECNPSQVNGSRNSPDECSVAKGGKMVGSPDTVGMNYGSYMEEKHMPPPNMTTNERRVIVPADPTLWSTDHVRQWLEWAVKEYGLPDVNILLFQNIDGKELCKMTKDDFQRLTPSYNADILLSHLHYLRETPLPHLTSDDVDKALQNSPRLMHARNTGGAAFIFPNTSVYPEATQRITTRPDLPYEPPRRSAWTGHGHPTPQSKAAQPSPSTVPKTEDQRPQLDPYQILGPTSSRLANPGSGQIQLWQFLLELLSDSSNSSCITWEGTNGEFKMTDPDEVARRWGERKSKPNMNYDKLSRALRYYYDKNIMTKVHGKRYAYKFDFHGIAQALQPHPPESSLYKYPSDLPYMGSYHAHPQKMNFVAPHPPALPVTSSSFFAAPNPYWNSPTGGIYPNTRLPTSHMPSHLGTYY
Particulars: protein: recombinant; tags: N-terminal GST; dsDNA, one strand shown. In a few lines:
as §1

A further test has as its target ELF1 (Homo sapiens, UniProt P32519 1-619). Particulars: protein: recombinant; tags: N-terminal GST; dsDNA, one strand shown. In outline: as §1
In the next test the target is T5, EHF (Homo sapiens, UniProt Q9NZC4 1-300).
T5 sequence: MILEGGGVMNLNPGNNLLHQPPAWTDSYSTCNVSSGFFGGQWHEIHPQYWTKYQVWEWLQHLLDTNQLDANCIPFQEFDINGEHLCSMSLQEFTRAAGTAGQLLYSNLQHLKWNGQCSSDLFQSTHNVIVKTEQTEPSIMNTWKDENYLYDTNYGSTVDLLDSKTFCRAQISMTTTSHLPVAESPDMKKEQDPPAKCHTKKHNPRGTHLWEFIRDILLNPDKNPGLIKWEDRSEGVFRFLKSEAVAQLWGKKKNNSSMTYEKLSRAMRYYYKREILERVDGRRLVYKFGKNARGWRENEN
Particulars: protein: recombinant; tags: N-terminal GST; dsDNA, one strand shown. In outline:
as §1

A further test concerns the target SPI1 (Homo sapiens, UniProt P17947 1-270). As to conditions: protein: recombinant; tags: N-terminal GST; dsDNA, one strand shown. In a few lines:
as §1

The next test has as its target SPIB (Homo sapiens, UniProt Q01892 1-262). As to conditions: protein: recombinant; tags: N-terminal GST; dsDNA, one strand shown. In outline:
as §1

For the next test, the target named is T6, ELK3 (Homo sapiens, UniProt P41970 1-407).
T6 sequence: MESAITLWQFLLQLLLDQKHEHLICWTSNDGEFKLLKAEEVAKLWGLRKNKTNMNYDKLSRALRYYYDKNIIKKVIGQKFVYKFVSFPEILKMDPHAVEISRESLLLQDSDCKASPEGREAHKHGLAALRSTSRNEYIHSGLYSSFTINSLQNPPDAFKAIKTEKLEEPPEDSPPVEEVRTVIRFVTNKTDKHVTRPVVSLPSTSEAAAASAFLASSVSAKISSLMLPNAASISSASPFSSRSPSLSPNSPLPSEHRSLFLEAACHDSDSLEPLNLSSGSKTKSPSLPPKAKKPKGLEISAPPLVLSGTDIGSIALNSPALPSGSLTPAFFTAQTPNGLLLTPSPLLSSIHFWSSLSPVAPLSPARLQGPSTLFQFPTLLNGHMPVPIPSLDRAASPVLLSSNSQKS
Particulars: protein: recombinant; tags: N-terminal GST; dsDNA, one strand shown. In a few lines:
as §1

A further test deals with T7, FEV (Homo sapiens, UniProt Q99581 1-238).
T7 sequence: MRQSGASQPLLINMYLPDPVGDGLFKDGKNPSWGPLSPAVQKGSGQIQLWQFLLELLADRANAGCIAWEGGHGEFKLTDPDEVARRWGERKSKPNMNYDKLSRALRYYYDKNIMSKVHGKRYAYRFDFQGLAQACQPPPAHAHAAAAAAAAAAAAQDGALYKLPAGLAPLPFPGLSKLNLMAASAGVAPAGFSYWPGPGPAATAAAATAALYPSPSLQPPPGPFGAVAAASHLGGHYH
Particulars: protein: recombinant; tags: N-terminal GST; dsDNA, one strand shown. In a few lines:
as §1

A further test concerns the target ETV5 (Homo sapiens, UniProt P41161 1-510). Particulars: protein: recombinant; tags: N-terminal GST; dsDNA, one strand shown. In a few lines:
as §1

A further test deals with HSF1 (Homo sapiens, UniProt Q00613 1-529). As to conditions: protein: recombinant; tags: N-terminal GST; chain copies: 3; dsDNA, one strand shown. In outline:
as §1

In a further test the target is T8, SPIC (Homo sapiens, UniProt Q8N5J4 1-248).
T8 sequence: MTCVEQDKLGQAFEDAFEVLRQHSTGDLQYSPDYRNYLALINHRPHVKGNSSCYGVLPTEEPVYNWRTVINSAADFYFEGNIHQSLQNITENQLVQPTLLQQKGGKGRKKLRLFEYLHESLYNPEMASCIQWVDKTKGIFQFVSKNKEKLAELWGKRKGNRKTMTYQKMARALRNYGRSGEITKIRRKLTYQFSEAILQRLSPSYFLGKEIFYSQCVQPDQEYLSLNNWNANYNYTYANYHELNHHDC
Particulars: protein: recombinant; tags: N-terminal GST; dsDNA, one strand shown. In outline:
as §1

The target in the next test is ELF4 (Homo sapiens, UniProt Q99607 1-663). Particulars: protein: recombinant; tags: N-terminal GST; dsDNA, one strand shown. In a few lines: as §1
In another test the target is T9, ELK4 (Homo sapiens, UniProt P28324-2 1-405).
T9 sequence: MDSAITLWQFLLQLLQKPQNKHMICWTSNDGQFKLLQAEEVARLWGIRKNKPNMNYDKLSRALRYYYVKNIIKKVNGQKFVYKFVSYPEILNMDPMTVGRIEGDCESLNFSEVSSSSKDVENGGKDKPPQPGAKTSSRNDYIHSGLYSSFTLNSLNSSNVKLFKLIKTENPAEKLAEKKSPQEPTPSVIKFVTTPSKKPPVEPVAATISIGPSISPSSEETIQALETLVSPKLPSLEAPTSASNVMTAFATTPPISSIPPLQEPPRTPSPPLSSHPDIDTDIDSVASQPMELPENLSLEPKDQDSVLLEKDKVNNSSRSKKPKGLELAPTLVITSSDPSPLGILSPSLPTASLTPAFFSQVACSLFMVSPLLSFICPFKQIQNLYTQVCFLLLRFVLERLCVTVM
Particulars: protein: recombinant; tags: N-terminal GST; dsDNA, one strand shown. In a few lines:
as §1

The target in a further test is T10, ETV2 (Homo sapiens, UniProt O00321 1-342).
T10 sequence: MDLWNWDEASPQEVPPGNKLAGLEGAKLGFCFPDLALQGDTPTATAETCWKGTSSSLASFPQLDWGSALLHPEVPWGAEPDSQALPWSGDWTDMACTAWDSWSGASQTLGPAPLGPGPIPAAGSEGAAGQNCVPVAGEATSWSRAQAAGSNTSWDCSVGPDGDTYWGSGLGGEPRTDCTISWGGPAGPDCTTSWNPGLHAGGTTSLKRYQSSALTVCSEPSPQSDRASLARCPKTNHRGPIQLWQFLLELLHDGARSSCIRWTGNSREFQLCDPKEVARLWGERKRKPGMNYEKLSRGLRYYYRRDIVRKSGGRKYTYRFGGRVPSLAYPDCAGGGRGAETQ
Particulars: protein: recombinant; tags: N-terminal GST; dsDNA, one strand shown. In outline: as §1

The target of a further test is T11, ELF3 (Homo sapiens, UniProt P78545 1-371).
T11 sequence: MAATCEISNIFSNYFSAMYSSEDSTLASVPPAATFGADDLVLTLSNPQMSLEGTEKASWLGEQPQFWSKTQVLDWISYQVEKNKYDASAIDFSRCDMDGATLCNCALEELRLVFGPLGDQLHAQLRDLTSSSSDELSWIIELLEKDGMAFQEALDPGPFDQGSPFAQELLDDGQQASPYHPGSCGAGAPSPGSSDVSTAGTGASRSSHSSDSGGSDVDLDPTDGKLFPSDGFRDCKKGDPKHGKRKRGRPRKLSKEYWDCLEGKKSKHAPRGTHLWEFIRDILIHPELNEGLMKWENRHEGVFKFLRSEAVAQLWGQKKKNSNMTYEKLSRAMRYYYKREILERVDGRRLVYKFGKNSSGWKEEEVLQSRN
As to conditions: protein: recombinant; tags: N-terminal GST; dsDNA, one strand shown. In a few lines: as §1

A further test has as its target ETV1 (Homo sapiens, UniProt P50549 1-477). As to conditions: protein: recombinant; tags: N-terminal GST; dsDNA, one strand shown. In outline: as §1

Chain of SPIB (Q01892 whole entry): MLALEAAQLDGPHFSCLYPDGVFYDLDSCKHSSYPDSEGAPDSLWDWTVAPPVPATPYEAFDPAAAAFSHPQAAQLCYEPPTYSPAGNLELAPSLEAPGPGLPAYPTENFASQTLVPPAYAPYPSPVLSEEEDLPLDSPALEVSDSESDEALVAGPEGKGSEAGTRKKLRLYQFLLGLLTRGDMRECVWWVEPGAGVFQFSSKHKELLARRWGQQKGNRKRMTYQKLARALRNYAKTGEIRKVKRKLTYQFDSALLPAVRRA
Chain of ELF1 (P32519 whole entry): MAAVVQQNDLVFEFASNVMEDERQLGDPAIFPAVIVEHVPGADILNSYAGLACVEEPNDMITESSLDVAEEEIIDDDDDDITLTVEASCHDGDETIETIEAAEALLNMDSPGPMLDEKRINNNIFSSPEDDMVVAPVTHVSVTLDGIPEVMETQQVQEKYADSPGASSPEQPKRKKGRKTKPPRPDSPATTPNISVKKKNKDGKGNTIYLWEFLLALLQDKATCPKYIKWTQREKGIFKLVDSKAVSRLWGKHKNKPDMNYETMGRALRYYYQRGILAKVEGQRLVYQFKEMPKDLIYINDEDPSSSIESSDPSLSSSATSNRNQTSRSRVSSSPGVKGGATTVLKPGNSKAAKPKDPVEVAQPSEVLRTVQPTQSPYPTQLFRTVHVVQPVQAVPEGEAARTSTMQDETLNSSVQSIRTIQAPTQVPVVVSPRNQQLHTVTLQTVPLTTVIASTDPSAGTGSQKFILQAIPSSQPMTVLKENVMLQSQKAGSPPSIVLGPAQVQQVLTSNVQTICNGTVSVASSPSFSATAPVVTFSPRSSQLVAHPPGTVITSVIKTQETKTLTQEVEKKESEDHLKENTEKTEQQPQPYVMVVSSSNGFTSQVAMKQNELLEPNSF
Chain of ETV1 (P50549 whole entry): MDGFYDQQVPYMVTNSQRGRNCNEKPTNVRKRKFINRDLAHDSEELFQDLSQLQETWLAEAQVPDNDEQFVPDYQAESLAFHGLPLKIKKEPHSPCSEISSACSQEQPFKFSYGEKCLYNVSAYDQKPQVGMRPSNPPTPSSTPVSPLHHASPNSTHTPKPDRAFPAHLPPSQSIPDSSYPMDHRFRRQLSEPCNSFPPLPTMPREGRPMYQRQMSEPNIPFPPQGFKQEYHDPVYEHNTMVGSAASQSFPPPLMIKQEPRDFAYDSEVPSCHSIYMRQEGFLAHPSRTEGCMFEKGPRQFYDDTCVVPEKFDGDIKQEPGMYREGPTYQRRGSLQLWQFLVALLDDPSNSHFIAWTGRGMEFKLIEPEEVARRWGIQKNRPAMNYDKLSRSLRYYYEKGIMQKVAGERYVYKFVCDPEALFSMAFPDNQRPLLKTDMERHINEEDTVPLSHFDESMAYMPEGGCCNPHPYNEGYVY
Chain of ETV5 (P41161 whole entry): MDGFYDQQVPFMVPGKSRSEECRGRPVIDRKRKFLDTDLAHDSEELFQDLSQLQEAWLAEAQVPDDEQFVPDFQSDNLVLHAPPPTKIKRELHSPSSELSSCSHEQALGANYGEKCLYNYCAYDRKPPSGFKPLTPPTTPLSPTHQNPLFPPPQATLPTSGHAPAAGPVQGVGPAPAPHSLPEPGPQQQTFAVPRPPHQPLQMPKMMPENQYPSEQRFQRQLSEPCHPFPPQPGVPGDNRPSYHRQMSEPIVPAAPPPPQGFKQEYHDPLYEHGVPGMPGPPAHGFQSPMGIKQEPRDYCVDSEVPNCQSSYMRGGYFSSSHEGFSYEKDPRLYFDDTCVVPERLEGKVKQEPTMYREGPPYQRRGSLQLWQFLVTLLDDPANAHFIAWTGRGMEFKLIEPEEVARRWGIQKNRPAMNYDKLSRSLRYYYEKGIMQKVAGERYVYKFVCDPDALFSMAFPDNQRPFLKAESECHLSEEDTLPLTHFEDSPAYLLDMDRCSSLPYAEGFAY
Chain of HSF1 (Q00613 whole entry): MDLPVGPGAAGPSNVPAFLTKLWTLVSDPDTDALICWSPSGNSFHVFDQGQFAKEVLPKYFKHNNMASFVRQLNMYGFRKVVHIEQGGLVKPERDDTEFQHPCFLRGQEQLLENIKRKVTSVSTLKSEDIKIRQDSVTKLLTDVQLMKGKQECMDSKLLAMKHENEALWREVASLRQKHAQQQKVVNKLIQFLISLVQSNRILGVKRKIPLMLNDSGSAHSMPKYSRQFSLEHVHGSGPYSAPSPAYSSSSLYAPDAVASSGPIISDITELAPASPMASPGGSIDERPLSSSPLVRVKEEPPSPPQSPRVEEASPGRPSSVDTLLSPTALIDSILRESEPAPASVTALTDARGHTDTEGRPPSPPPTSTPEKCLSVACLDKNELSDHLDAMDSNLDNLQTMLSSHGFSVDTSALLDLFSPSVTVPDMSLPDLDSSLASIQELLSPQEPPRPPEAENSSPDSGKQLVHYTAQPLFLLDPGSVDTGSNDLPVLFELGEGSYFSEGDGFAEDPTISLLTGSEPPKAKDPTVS
Chain of ELF4 (Q99607 whole entry): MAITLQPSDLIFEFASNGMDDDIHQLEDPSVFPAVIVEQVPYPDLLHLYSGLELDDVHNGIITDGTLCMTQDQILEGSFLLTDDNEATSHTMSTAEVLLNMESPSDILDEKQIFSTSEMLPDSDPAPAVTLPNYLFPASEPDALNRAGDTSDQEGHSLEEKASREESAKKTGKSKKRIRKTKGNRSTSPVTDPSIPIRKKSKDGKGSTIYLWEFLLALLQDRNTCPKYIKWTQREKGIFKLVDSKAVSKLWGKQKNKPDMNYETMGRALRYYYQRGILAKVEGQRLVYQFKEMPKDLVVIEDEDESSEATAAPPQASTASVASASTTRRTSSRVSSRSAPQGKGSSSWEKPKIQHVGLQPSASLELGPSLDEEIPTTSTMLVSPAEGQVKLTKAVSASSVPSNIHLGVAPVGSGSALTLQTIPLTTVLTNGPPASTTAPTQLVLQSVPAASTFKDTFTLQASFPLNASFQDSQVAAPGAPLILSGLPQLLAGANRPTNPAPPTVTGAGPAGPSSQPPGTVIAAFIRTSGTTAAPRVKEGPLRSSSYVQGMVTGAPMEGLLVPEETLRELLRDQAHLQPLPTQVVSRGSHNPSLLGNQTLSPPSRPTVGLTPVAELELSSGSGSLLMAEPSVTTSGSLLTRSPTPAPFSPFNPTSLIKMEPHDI

As to GGAAAT, the binding signal with FLI1 is 2.51 fold enrichment (6-mer frequency, TF over GST control); with ELK1, 2.64 fold enrichment (6-mer frequency, TF over GST control); with GABPA, 2.39 fold enrichment (6-mer frequency, TF over GST control); with ERG it was 3.22 fold enrichment (6-mer frequency, TF over GST control); with ELF1, 2.39 fold enrichment (6-mer frequency, TF over GST control); with EHF, 3.06 fold enrichment (6-mer frequency, TF over GST control). The binding signal was 2.6 fold enrichment (6-mer frequency, TF over GST control) with SPI1; 2.88 fold enrichment (6-mer frequency, TF over GST control) with SPIB; 2.69 fold enrichment (6-mer frequency, TF over GST control) in the test with ELK3; 4 fold enrichment (6-mer frequency, TF over GST control) with FEV; 3.05 fold enrichment (6-mer frequency, TF over GST control) with ETV5; 1.29 fold enrichment (6-mer frequency, TF over GST control) with HSF1. Also, the binding signal with SPIC was 2.47 fold enrichment (6-mer frequency, TF over GST control); in the test with ELF4 it was 2.4 fold enrichment (6-mer frequency, TF over GST control); with ELK4, 2.13 fold enrichment (6-mer frequency, TF over GST control); in the test with ETV2 it was 2.4 fold enrichment (6-mer frequency, TF over GST control); with ELF3, 2.74 fold enrichment (6-mer frequency, TF over GST control); in the test with ETV1 it was 2.69 fold enrichment (6-mer frequency, TF over GST control).

The values above are taken from publication PMC7862700, “An all-to-all approach to the identification of sequence-specific readers for epigenetic DNA modifications on cytosine”.
